Screening results as filed in PubChem BioAssay.
Most compounds without a hit are left out; they make up all but 7.8% or so of the library.
HCMV antiviral: inhibitors of human cytomegalovirus; HFF cells, HCMV-luciferase reporter, 72 h; active compounds read low; activity change, negative = inhibition, % at 57.5 µM; 410,000 compounds, 4.5% hits; in the data active = activity change below about -60%; inconclusive = no clear call, values can overlap the other calls; inactive = above about -39%
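After 16 h attachment at 37C, HFF cells received test compound and HCMV-luciferase (1 PFU/cell); reporter luminescence read 72 h later, data normalized against buffer-only and known inhibitor Salinomycin.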
Vaccinia mCherry: inhibitors of vaccinia virus infection (mCherry reporter signal) | Potency, µM (titrated, usually from 36.5 µM), hits mostly inhibitors | Vaccinia virus mCherry reporter infection, fluorescence | 310,000 compounds, 0.63% hits; calls by dose curve; tested in A549 cells; note: nearly all actives have a fitted effect of over 35% in size
LASV entry inh: inhibitors of Lassa virus binding or cell entry; Lassa virus pseudotype entry inhibition, cell reporter; Potency, µM (highest dose often 37.9 µM), most hits filed as inhibitors; 300,000 compounds, 1.2% hits; AID 540256; calls by dose curve; tested in HEK293 cells; note: nearly all actives have a fitted effect of over 50% in size
HCV inh: HCV inhibition. 340,000 compounds, 3.4% hits. AID 651820. Potency, µM (highest dose often 41.8 µM), actives largely listed as inhibitors. Huh7.5.1 HCVcc-Cre infection, luciferase reporter, 44 h; active = well fitted inhibition curve with a large enough effect; inconclusive = small, poorly fitted or top-dose-only effect, or another doubt; inactive = no such curve, though single readings can be large or run the other way
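1,000 cells/well; 4 h culture; + compound; + HCVcc-Cre (~0.5 moi); 44 h; luciferase substrate, RT 15 min; read 15 sec.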
Vaccinia Venus: vaccinia inhibition (Venus reporter) | Potency, µM (highest dose often 36.5 µM), actives largely listed as inhibitors | Vaccinia virus Venus reporter expression, fluorescence | 330,000 compounds, 0.46% hits | AID 720580; calls by dose curve; tested in A549 cells; note: nearly all actives have a fitted effect of over 30% in size
Marburg entry inh: inhibitors of Marburg virus binding or cell entry | Marburg virus pseudotyped entry inhibition, cell reporter | Potency, µM (series often up to 37.8 µM), most hits filed as inhibitors | 300,000 compounds, 1.8% hits | AID 540276; calls by dose curve; tested in HEK293 cells
Large screens that a line does not name were inactive.

Cn1c(=O)c2c(nc(NCc3ccco3)n2Cc2ccccc2Cl)n(C)c1=O	HCV inh inconclusive (no result: Vaccinia mCherry)
CC1CCCN(C(=O)c2cc3ccc4cccnc4c3[nH]2)C1 (centres undefined)	HCMV antiviral -81.0 (no result: HCV inh, Marburg entry inh)
CCOc1cc(S(=O)(=O)Nc2ccc(CC)cc2)ccc1Cl	none (no result: Vaccinia mCherry, Vaccinia Venus)
O=C(CCC1N=C2c3ccccc3N=C(SCc3cccc(Cl)c3)N2C1=O)N1CCN(c2ccccc2)CC1 (centres undefined)	Vaccinia mCherry 8.9µM, Vaccinia Venus inconclusive, Marburg entry inh inconclusive (no result: HCV inh)
O=C(Nc1ccccc1)c1ccc(S(=O)(=O)NCc2cccnc2)cc1	HCV inh 8.91µM, Marburg entry inh inconclusive
COc1ccccc1N(Cc1ccccc1)S(=O)(=O)c1cccc(C(=O)Nc2cccc(C)n2)c1	HCV inh 10µM (no result: Vaccinia mCherry, LASV entry inh, Vaccinia Venus, Marburg entry inh)
Cc1csc(NC(=O)c2ccc(N3CCCC3=O)cc2)n1	LASV entry inh inconclusive, Marburg entry inh 1.64µM (no result: Vaccinia mCherry, Vaccinia Venus)
O=C(NC12CC3CC(CC(C3)C1)C2)c1ccc([N+](=O)[O-])o1	HCMV antiviral -70 (no result: Vaccinia mCherry, LASV entry inh, Vaccinia Venus, Marburg entry inh)
CCCc1cc(=O)oc2cc(OCC(=O)NCCCn3ccnc3)c(Cl)cc12	HCMV antiviral -63 (no result: Vaccinia mCherry, LASV entry inh, Vaccinia Venus, Marburg entry inh)
COc1ccc(CCn2c3c(c(=O)[nH]c2=O)C(NC(=O)c2ccccc2F)(C(F)(F)F)C(=O)N3)cc1OC (centres undefined)	none (no result: HCV inh)
COc1ccc(CNC(=O)C(C)N(Cc2ccccc2OC)C(=O)c2snc(C(N)=O)c2N)cc1 (centres undefined)	HCV inh 10µM (no result: LASV entry inh)
COc1ccccc1-c1c(C)nn2c(-c3ccccc3)cc(C)nc12	HCMV antiviral -68.1, LASV entry inh inconclusive, HCV inh 5.01µM, Vaccinia Venus inconclusive, Marburg entry inh inconclusive
CCN1CCN(Cc2cccc(Oc3ccc(Cl)cc3)c2)CC1	LASV entry inh inconclusive, HCV inh 12.6µM, Vaccinia Venus inconclusive, Marburg entry inh inconclusive
COc1ccc2c(c1)c1c(c(=O)n(Cc3ccccc3)c(=O)n1CC(=O)Nc1ccccc1F)n2C	none (no result: HCV inh, Marburg entry inh)
CCCNc1nc(=S)n(-c2ccccc2)c(C)c1C(C)=O	HCMV antiviral inconclusive
COCC(=O)N1CCCCN2[C@H](C1)[C@H](c1ccc(C#Cc3ccccc3)cc1)[C@@H]2CO	none (no result: Vaccinia mCherry, LASV entry inh, HCV inh, Vaccinia Venus, Marburg entry inh)
CCOc1cccc(C2C=C(c3ccc4c(c3)OCO4)NC(c3ccc(Cl)cc3)N2)c1O (centres undefined)	none (no result: HCMV antiviral, LASV entry inh, HCV inh, Marburg entry inh)
O=S(=O)(c1ccccc1Cl)N1CCCC1c1nc(-c2ccc(Cl)cc2)no1 (centres undefined)	HCMV antiviral -68, LASV entry inh inconclusive, HCV inh 10µM, Marburg entry inh inconclusive (no result: Vaccinia mCherry, Vaccinia Venus)
CC1=NN(c2ccc([N+](=O)[O-])cc2)C(=O)/C1=C\N(C)C	none
Cc1ccc(NC(=O)Cn2c(=O)oc3cc(S(=O)(=O)N4CCC(C)CC4)ccc32)cc1C	HCMV antiviral -69, HCV inh inconclusive, Vaccinia Venus inconclusive (no result: LASV entry inh)
Cc1ccc(NC(=O)NC(=S)NC(=O)c2ccccc2)cc1	Vaccinia mCherry inconclusive, LASV entry inh inconclusive, Vaccinia Venus 7.08µM
O=C(NCc1ccccc1)C(=O)NCC(c1cccs1)S(=O)(=O)c1ccccc1 (centres undefined)	LASV entry inh inconclusive (no result: HCV inh, Marburg entry inh)
CCOc1cccc(C(=O)Nc2ccc3oc(-c4cccnc4)nc3c2)c1	HCMV antiviral inconclusive, HCV inh 10µM
CC(C)c1ccc(NC(=O)C2(C)Cc3ccccc3C(=O)O2)cc1 (centres undefined)	none (no result: HCV inh)
CN1CCN(Cc2cccc(Oc3ccc(Cl)cc3)c2)CC1	HCMV antiviral -60.8, HCV inh inconclusive, Marburg entry inh inconclusive
CCCNC(=O)c1ccc(-c2nc3ccccc3s2)s1	LASV entry inh inconclusive, HCV inh inconclusive, Marburg entry inh 3.5µM
Cc1c(Br)cc(C(=O)N2CCN(CCO)CC2)c(C)c1C	HCMV antiviral -101 (no result: Vaccinia mCherry, Vaccinia Venus)
O=S(=O)(O)c1nc2ccccc2n1Cc1ccccc1	Marburg entry inh inconclusive
Cc1cc(N2CCN(C)CC2)ccc1NC(=O)c1ccc(-c2ccc(Cl)cc2)o1	HCMV antiviral inconclusive, Vaccinia mCherry inconclusive, LASV entry inh inconclusive, HCV inh 14.1µM, Marburg entry inh inconclusive
C=C1CCC[C@]2(C)C[C@H]3OC(=O)C(CN(C)CC(OC)OC)[C@H]3CC12 (some centres undefined)	Vaccinia mCherry 0.89µM, Vaccinia Venus inconclusive
O=C(Nc1ccc(F)cc1F)c1cc2c(=O)n3ccccc3nc2s1	none (no result: HCV inh)
CCC(COC)Oc1cc(NCc2ccccc2)c2ncn(C(C)C)c2c1 (centres undefined)	HCV inh 11µM, Vaccinia Venus inconclusive (no result: LASV entry inh, Marburg entry inh)
COc1cccc(C(=O)Nc2ccc(NC(=O)c3ccc(C(C)(C)C)cc3)cc2)c1	HCMV antiviral -97 (no result: HCV inh, Marburg entry inh)
O=C(NCc1ccccc1)C(c1ccco1)N1CCN(C(=O)C2CCCO2)CC1 (centres undefined)	none (no result: LASV entry inh, HCV inh, Marburg entry inh)
CCN(CC)C1=NC(=[N+](CC)CC)c2ccccc21	HCMV antiviral -103, LASV entry inh inconclusive, HCV inh inconclusive, Marburg entry inh inconclusive (no result: Vaccinia mCherry, Vaccinia Venus)
CCN(CC)CCCN(C(=O)c1ccccc1C)c1nc(-c2ccc(OC)cc2)cs1	none (no result: Vaccinia mCherry, LASV entry inh, Vaccinia Venus, Marburg entry inh)
CC(C)OCC(O)CN1CCN(CCN2C(=O)c3cccc4cccc(c34)C2=O)CC1 (centres undefined)	HCV inh inconclusive (no result: Vaccinia mCherry, LASV entry inh, Vaccinia Venus, Marburg entry inh)
COc1ccc(C(=O)N2c3ccc(C)cc3C(C)(c3ccccc3)CC2(C)C)cc1 (centres undefined)	HCMV antiviral -71.2 (no result: HCV inh, Marburg entry inh)
CCOC(=O)c1c(-c2ccccc2)oc2ccc(O)c(CN3CCN(C)CC3)c12	HCMV antiviral -66.4, Vaccinia mCherry inconclusive, LASV entry inh inconclusive, HCV inh 12.6µM, Vaccinia Venus inconclusive, Marburg entry inh inconclusive
Cc1ccc(-c2nc(C(=O)NCCCN(C)C)cc3c2[nH]c2ccccc23)cc1	HCMV antiviral -98, Vaccinia mCherry inconclusive, HCV inh 11µM, Vaccinia Venus inconclusive (no result: LASV entry inh, Marburg entry inh)
O=C(COC(=O)c1ccco1)NCc1ccccc1Cl	none
CN1/C(=N\O)c2cccc3cccc1c23	HCMV antiviral -60.4 (no result: Vaccinia mCherry)
Cc1ccc(Cl)cc1N1CCN(C(=O)c2cc3ccc4cccnc4c3[nH]2)CC1	HCMV antiviral -70.0, LASV entry inh inconclusive (no result: HCV inh, Marburg entry inh)
COc1ccc(/C(O)=C2/C(=O)C(=O)N(CCN(C)C)C2c2ccc(OC)c(OC)c2)c(C)c1 (centres undefined)	HCMV antiviral -71
O=C(COc1ccc(-c2ccccc2)cc1)N/N=C/c1cc(O)ccc1Br	HCMV antiviral -61, Vaccinia Venus inconclusive
C[C@H](CCC(=O)O)[C@H]1CC[C@H]2[C@@H]3CC[C@@H]4C[C@H](O)CC[C@]4(C)[C@H]3C[C@H](O)[C@]12C	HCMV antiviral inconclusive (no result: LASV entry inh, Marburg entry inh)
CCN(C[C@H]1N[C@@](Cc2ccccc2)(C(=O)OC)[C@H]2C(=O)N(C)C(=O)[C@@H]12)S(=O)(=O)c1ccccc1	none (no result: LASV entry inh, Marburg entry inh)
COc1cccc(CN(C(=O)c2ccc(C(C)(C)C)cc2)C2CCS(=O)(=O)C2)c1 (centres undefined)	none (no result: HCV inh)
C=C1CCC[C@]2(C)C[C@H]3OC(=O)C(CNC(C)(CO)CO)[C@H]3CC12 (some centres undefined)	HCMV antiviral -86, Vaccinia mCherry 7.9µM, Vaccinia Venus inconclusive, Marburg entry inh inconclusive
Cc1cc(N2CCC(C)CC2)n2nc(C)c(-c3ccccc3)c2n1	none (no result: Vaccinia mCherry, Vaccinia Venus)
Clc1ccc(COc2ccccc2CNCc2cccnc2)cc1	HCV inh 10µM, Marburg entry inh inconclusive
COc1ccc(N2C(=O)CC(Sc3nnnn3-c3ccc(F)cc3)C2=O)cc1 (centres undefined)	LASV entry inh inconclusive, HCV inh inconclusive, Marburg entry inh inconclusive
